D1 mod: allosteric modulators of human D1 dopamine receptor; HEK293 D1, CRE-luciferase, dopamine EC30 potentiation; actives deviate in either direction; B-score at 10 µM; hit rate 5.9% among 58,000;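 active = luminescence count or its row- and column-corrected plate score outside the 99.7% band of the plate's sample wells, on either side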
TNAP act mid DEA: activates human TNAP at intermediate phosphate acceptor concentration; P05186; purified TNAP, CDP-star luminescence, 100 mM DEA, 30 min; hits give high values; scale: 0 levamisole-inhibited, 1 vehicle-only enzyme; activation factor at 20 µM; 64,000 tested, under 10 active; AID 813;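 active = activation factor of at least 2 at 20 µM, relative to controls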
FXIIa inh mix: inhibitors of human coagulation factor XIIa, pooled mixtures. P00748. purified FXIIa, fluorogenic substrate. inhibition, % at 5 µM. hit rate 0.2% among 62,000. AID 684
FXIa mix inh: blocks human factor XIa in pooled compound mixtures; P03951; purified FXIa, fluorogenic substrate; inhibition, % at 5 µM; hit rate 0.19% among 62,000; AID 680;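 also: each value is inhibition by a whole ten-compound pool holding the compound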
HePTP inhibitor: inhibitors of human HePTP phosphatase; inhibition, % at 20 µM; recombinant HePTP phosphatase activity, OD absorbance; hit rate 0.64% among 110,000; AID 521; P35236; in the data active = inhibition above about 50%
Target sequence (P35236 whole entry, looked up): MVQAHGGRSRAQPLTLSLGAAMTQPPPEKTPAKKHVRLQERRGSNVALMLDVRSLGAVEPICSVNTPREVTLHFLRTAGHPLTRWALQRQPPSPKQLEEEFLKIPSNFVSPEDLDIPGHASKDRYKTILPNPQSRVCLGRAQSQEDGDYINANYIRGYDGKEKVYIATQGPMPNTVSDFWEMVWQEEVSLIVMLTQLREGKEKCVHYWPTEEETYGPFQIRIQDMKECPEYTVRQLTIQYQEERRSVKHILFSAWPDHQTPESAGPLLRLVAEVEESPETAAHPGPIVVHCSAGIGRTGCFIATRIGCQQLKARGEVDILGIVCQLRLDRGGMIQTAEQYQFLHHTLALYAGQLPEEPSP
Candida biofilm: kills Candida albicans biofilms. C. albicans biofilm + clotrimazole, Alamar Blue. inhibition, % at 6 µM. hit rate 0.14% among 85,000. AID 834;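 active = inhibition above 20%; inactive = inhibition below 20%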;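 also: preformed 24 hr biofilms exposed to compound for 48 hr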
D1 mod confirm: D1 receptor (human) allosteric modulation, confirmed | hit rate 88% among 2,200 | shares compounds with D1 mod | HEK293 D1 CRE-luciferase, dopamine EC30 potentiation; hits give high values | luminescence at 10 µM;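 active = luminescence in either of two replicates above the same-plate mean plus 3 SD of the low-dose dopamine control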
D1 ag no DA: D1 (human) signaling in absence of dopamine; hit rate 0.8% among 1,900; shares compounds with D1 mod; luminescence at 10 µM; HEK293 D1 CRE-luciferase, luminescence, no dopamine; hits give high values; in the data active = luminescence above about 3900
Isoprot counter: alters isoproterenol CRE-luciferase response in HEK293 cells; shares compounds with D1 mod; HEK293 D1 CRE-luciferase, isoproterenol EC30 counter-screen; hits give high values; luminescence at 10 µM; hit rate 63% among 2,200;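 active = luminescence in either replicate above plate mean of wells with a partly effective reference agonist dose plus 3 SD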;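 also: isoproterenol raises cAMP through native beta-adrenoceptor Gs so signal bypasses D1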
A number is an active result; n = inactive; x = not tested or not shown. The entries come from a sample that favours hits as a whole. Rule as the data show it, unless noted: active = inhibition above about 20% (passing the limit was not always enough); inactive = the rest.

SMILES	D1 mod	TNAP act mid DEA	FXIIa inh mix	FXIa mix inh	HePTP inhibitor	Candida biofilm	D1 mod confirm	D1 ag no DA	Isoprot counter
Cc1ccc(NC(=O)c2cccc(OCc3c(C)noc3C)c2)c(C)c1	4.58	n	n	n	n	n	n	n	n
COc1ccc(-c2nn(C)c(=O)c3ccccc23)cc1NC(=O)Cn1nc(C)c2ccccc2c1=O	8.6	n	n	n	n	n	19816	n	6752
CCCOc1ccc(-c2ccc(-c3nc(-c4cc(OC)c(OC)c(OC)c4)no3)cc2)cc1	x	x	x	x	n	x	x	x	x
Cc1cc(C)cc(Nc2ncc3c(n2)CC(c2ccco2)CC3=O)c1 (stereo unspecified)	4.7	n	n	n	n	n	7924	n	3048
COc1ccccc1C(=O)Nc1c2c(nn1-c1cccc(C)c1C)CS(=O)(=O)C2	6.6	n	n	n	n	n	14916	n	3432
CCN1CCN(CCNC(=O)C2CCCN(Cc3nc(-c4cccc(Cl)c4)oc3C)C2)CC1 (stereo unspecified)	n	n	n	n	n	n	x	x	x
CC(=O)Oc1c(Cl)c(N2CCOCC2)c(OC(C)=O)c2ccccc12	3.1	n	n	n	n	n	5620	n	n
N#CCCCCn1c(-c2cncs2)nc2ccccc21	4.73	n	n	n	n	n	17344	n	3252
COc1ccc(-c2cn3c(C)c(C(=O)Nc4cccc(NC(C)=O)c4)sc3n2)cc1	n	n	n	n	n	n	x	x	x
CCCCn1c(NC(=O)c2ccccc2)c(C#N)c2nc3ccccc3nc21	n	n	n	n	n	x	x	x	x
CCOc1ccc(N2C(=O)/C(=C/c3ccc(-c4ccc([N+](=O)[O-])cc4C)o3)C(=O)NC2=S)cc1	x	x	x	x	n	x	x	x	x
c1ccc(CSc2nncn2-c2ccccn2)cc1	7.95	n	n	n	n	n	12884	n	3328
COc1cc(C2C(C#N)=C(N)OC3=C2C(=O)CCC3)ccc1OC(=O)N1CCOCC1 (stereo unspecified)	n	n	n	n	n	n	x	x	x
CCOc1ccc2nc(NC(=O)CSc3nc4c(c(=O)n(C)c(=O)n4C)n3C(C)C)sc2c1	4	n	n	n	n	x	10912	n	4712
O=C(Nc1ccc(N2CCCCC2)c(C(=O)O)c1)c1ccco1	n	n	n	n	n	n	x	x	x
COCCNC(=O)CN(c1cccc(C(F)(F)F)c1)S(C)(=O)=O	x	x	x	x	n	x	x	x	x
COc1ccc(/C=C(C(=O)O)/C(C)=C/C(=O)O)c(OC)c1	x	x	x	x	n	x	x	x	x
Cc1c(C(=O)OCC(C)C)[nH]c2c1C(=O)CC(c1ccco1)C2 (stereo unspecified)	5.8	n	n	n	n	n	12056	n	n
O=c1c(F)cn(C2CCCO2)c(=O)n1Cc1c(F)cccc1Cl (stereo unspecified)	6.2	n	n	n	n	x	8312	n	2872
CC1Sc2ccccc2N(CC(=O)N(C(C)C)C(C)C)C1=O (stereo unspecified)	x	x	x	x	x	n	x	x	x
COc1ccc(CNC(=O)c2nn3c(c2Cl)NC(c2ccc(C)cc2)CC3C(F)(F)F)cc1 (stereo unspecified)	x	x	x	x	n	x	x	x	x
CCn1c(SCC(=O)Nc2sc(C)c(C)c2C#N)nnc1C(C)C	4.5	n	n	n	n	n	n	n	n
Cc1cccc(/C=C2\C(=O)NC(=O)N(c3ccc(Br)c(C)c3)C2=O)c1	x	x	x	x	n	x	x	x	x
Cc1cccc(/C=C2/SC(=S)N(CN3CCCCC3)C2=O)c1	x	x	x	x	n	x	x	x	x
Cc1cccc(-c2c3c(=O)n(C)c(=O)n(C)c3cn2-c2ccccc2O)c1	5.8	n	n	n	n	n	9336	n	n
SMILES	D1 mod	TNAP act mid DEA	FXIIa inh mix	FXIa mix inh	HePTP inhibitor	Candida biofilm	D1 mod confirm	D1 ag no DA	Isoprot counter
CCOC(=O)c1[nH]c2ccccc2c1NC(=O)CC(C)(C)C	n	n	n	n	n	n	x	x	x
O=C(CN(C(=O)CSc1nnc(COc2ccccc2)o1)c1ccc(F)cc1)NC1CCCC1	n	n	n	n	n	n	x	x	x
Cc1ccc(C(=O)OCC(=O)Nc2ccccc2)cc1NC(=O)c1ccco1	4.41	n	n	n	n	n	n	n	n
O=C1c2ccccc2C(Nc2ccc3c(c2)OCO3)N1Cc1ccc2c(c1)OCO2 (stereo unspecified)	4.12	n	n	n	n	n	9888	n	3704
CCOc1ccc(CNC(=O)CCn2c(=O)oc3ccccc32)cc1	5.36	n	n	n	n	x	n	n	n
Cc1ccc(S(=O)(=O)N/N=C2/CCCc3c2[nH]c2ccccc32)cc1	x	x	x	x	n	x	x	x	x
Cc1cc(/C=N\Nc2ccc([N+](=O)[O-])cn2)c(C)n1-c1ccc(O)cc1	x	x	x	x	n	x	x	x	x
FC(F)(F)C(F)(F)C(F)(F)c1nnc2ccc(N3CCOCC3)nn12	11	n	n	n	n	x	18088	n	3420
Cc1csc(NC(=O)CN(C)S(=O)(=O)c2cccc3cccnc23)n1	n	n	n	n	n	n	x	x	x
CCCCN(C)C(=O)c1coc(=O)c2ccccc12	3.06	n	n	n	n	n	n	x	n
CCCCOc1cc(C)nc(NCc2ccccc2)n1	10	n	n	n	n	n	5728	n	n
Fc1ccc(-c2cc(C(F)(F)F)nc(-n3cncn3)n2)cc1	3.39	n	n	n	n	n	8460	n	n
CCOC(=O)c1c(NC(=O)COc2ccc(-c3ccccc3)cc2)sc(C(C)=O)c1C	x	x	x	x	n	x	x	x	x
CCCOc1ccc(N2C(=O)CC(N3CCC(O)CC3)C2=O)cc1 (stereo unspecified)	x	x	x	x	n	x	x	x	x
CCOc1ccc(Cc2nc(-c3nonc3N)no2)cc1OCC	7.7	n	n	n	n	n	13988	n	3632
CCCc1cc(C(N)=O)c(NC(=O)c2ccco2)s1	5	n	n	n	n	n	10424	n	3216
COC(=O)c1sc(N)c(C(=O)OC)c1COC(=O)C1CC(=O)N(Cc2ccco2)C1 (stereo unspecified)	n	n	n	n	n	n	x	x	x
CSc1nnc2c3cc(C)ccc3n(Cc3ccccc3)c2n1	8.94	n	n	n	n	n	14436	n	5544
CCOC(=O)c1sc(N)c(C(=O)OCC)c1COC(=O)C1CC(=O)N(Cc2ccco2)C1 (stereo unspecified)	6.05	n	n	n	n	n	8580	x	3336
C#CCn1cc(/C=C(/C#N)C(=O)Nc2cccc(Br)c2)c2ccccc21	x	x	x	x	n	x	x	x	x
Cc1ccc(-n2c(=O)[nH]c3c(C(N)=O)nc(CC(C)C)nc32)cc1	7.8	n	n	n	n	n	20900	n	4032
O=c1[nH]c(SCc2ccccc2Cl)nc2c1cnn2-c1ccccc1	7.56	n	n	n	n	n	n	x	3076
CCCc1nc2c(nnn2Cc2ccccc2)c(=O)[nH]1	7.1	n	n	n	n	n	11892	n	3336
CC(C)n1c(SCC(=O)N2CCCC2)nc2c1c(=O)n(C)c(=O)n2C	6.4	n	n	n	n	n	13032	n	n
CC(C)Cn1c(=O)c2c(c3ccccc31)OC(C)C(=O)N2 (stereo unspecified)	4.2	n	n	n	n	x	7512	n	n
